Experimental findings from PubChem BioAssay AID1850 (Southern Research Specialized Biocontainment Screening …, 2009) are described below.

Among all 310,000 compounds or so, about 1,000 (0.32%) were called active. No rule for the calls is given here. These entries were drawn from the full list. Entries with a potency or affinity are not part of this list.

This assay is described as follows: Inhibition of PhoP regulon, Salmonella typhi GFP reporter cells, confirmation, 4 h (AID 1850).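 Also: 0% = induced wells with vehicle and 100% = uninduced wells.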 As to conditions: Salmonella Typhi PhoP-promoter GFP reporter, fluorescence, at 50 µM, hits give high values.
Take `Cc1ccc(C[n+]2cc(-c3ccc(Cl)cc3)n3c2CCC3)cc1`: the inhibition was 8.21% (inactive).
Under `Cc1ccc(-c2c[n+](Cc3cccc(Cl)c3)c3n2CCC3)cc1` stands 9.09% (inactive); under `Clc1ccc(-c2c[n+](Cc3ccc(Br)cc3)c3n2CCCCC3)cc1`, 4.54% (inactive).
Regarding `Clc1ccc(C[n+]2cc(-c3ccccc3)n3c2CCC3)cc1Cl`, the inhibition was -4.76% (inactive).
Under `COc1ccc(NC(=S)NC(C)C(c2ccccc2)N2CCOCC2)cc1` (configuration not stated) stands -8.71% (inactive); under `O=C(CNC(=O)Cc1ccc(Cl)cc1)NCC(=O)N1CCCCC1`, -7.52% (inactive); under `CCC(=O)Nc1c(C#N)c2nc3ccccc3nc2n1C1CCCCC1`, 0.26% (inactive).
The value for `CCCCn1c(NS(=O)(=O)c2ccc(C)cc2)c(C(=O)OCC)c2nc3ccccc3nc21` was -4.9% (inactive); that for `CC(=O)Nc1c(S(=O)(=O)c2ccccc2)c2nc3ccccc3nc2n1Cc1ccccc1` was -2.36% (inactive); that for `CCCCCn1c(NC(=O)c2ccco2)c(S(=O)(=O)c2ccc(C)cc2)c2nc3ccccc3nc21` was -3.82% (inactive).
With `CCCCn1c(N)c(S(=O)(=O)c2ccc(C)cc2)c2nc3ccccc3nc21`, the inhibition was -6.91% (inactive).
Under `C=CCn1c(NC(=O)c2ccc(Br)o2)c(S(=O)(=O)c2ccccc2)c2nc3ccccc3nc21` stands 21.1% (inactive); under `Nc1c(S(=O)(=O)c2ccccc2)c2nc3ccccc3nc2n1C1CC1`, 0.22% (inactive); under `CCOC(=O)c1c(NS(=O)(=O)c2ccccc2)n(CCCOC)c2nc3ccccc3nc12`, -3.68% (inactive).
Under `CCOC(=O)c1c(C(=O)OCC)c(C)n(Cc2cc(OC)c(OC)c(OC)c2)c1C` stands -2.04% (inactive); under `COc1ccc(C(=O)N/N=C/c2c(C)nn(-c3ccccc3)c2OC)cc1`, -1.74% (inactive).
Under `CCn1c(SCC(=O)NCc2ccccc2)nnc1C(CO)NC(=O)c1ccccc1` (configuration not stated) stands -10.3% (inactive); under `CCC(=O)c1ccc(N2CCN(C(=O)Cc3ccccc3)CC2)c(F)c1`, 18.2% (inactive).
For `CCOC(=O)c1c(N)nn(C(C)=O)c1-c1ccccc1`, the inhibition is -5.98% (inactive).
The value for `Cc1ccccc1OCC(=O)Nc1nnc(COc2ccccc2)s1` was -8.87% (inactive); that for `CCCCn1c(SCC(=O)Nc2nnc(CC)s2)nc2ccccc2c1=O` was -4.64% (inactive); that for `O=C(N/N=C\c1ccc(Cl)s1)c1ccc(Cn2cccn2)o1` was -13.9% (inactive).
In the case of `C=C(C)c1cccc(C(C)(C)NC(=O)NCCCN2CCCC2=O)c1`, the inhibition was -0.97% (inactive).
Under `Cc1noc(C)c1CSCC(=O)N1CCN(c2ccc([N+](=O)[O-])cc2)CC1` stands 2.46% (inactive); under `CCCCn1c(NC(=O)c2ccc(Br)o2)c(S(=O)(=O)c2ccccc2)c2nc3ccccc3nc21`, -28% (inactive).
Under `Cc1ccc(S(=O)(=O)c2c(N)n(CCCO)c3nc4ccccc4nc23)cc1` stands 0.68% (inactive); under `CCc1ccc(C(=O)/C=C/c2ccc([N+](=O)[O-])o2)cc1`, -7.72% (inactive).
Under `O=[N+]([O-])c1ccc(/C=[N+](\[O-])[C@@H]2CCCC[C@@H]2/[N+]([O-])=C/c2ccc([N+](=O)[O-])o2)o1` stands 7.15% (inactive).
As to `O=c1oc2cc(S(=O)(=O)NCCCO)ccc2c2ccc(S(=O)(=O)NCCCO)cc12`, the inhibition is 0.32% (inactive).
The value for `O=C(Nc1ccccc1)c1cc2ccccc2o1` was 21.6% (inactive); that for `Cc1cccc(NC(=O)c2cc3ccccc3o2)c1` was -8.7% (inactive).
As to `COc1ccc(Nc2cc(Nc3cc(OC)c(OC)c(OC)c3)ncn2)cc1`, the inhibition was 10.6% (inactive).
Under `Cc1ccc(NC(=O)CS(=O)CC(=O)Nc2ccc(N3CCOCC3)cc2)cc1Cl` (configuration not stated) stands 12.6% (inactive).
The value for `CC(C(=O)c1ccc(Br)cc1)[n+]1cccc(NC(=O)c2ccccc2)c1` (configuration not stated) was 4.99% (inactive).
The value for `CC(C(=O)c1ccc(-c2ccccc2)cc1)[n+]1cccc(C(N)=O)c1` (configuration not stated) was 5.49% (inactive); that for `CC(=O)C1=C(C)OC(N)=C(C#N)C1c1cccnc1` (configuration not stated) was -13.9% (inactive).
Take `CCOC(=O)C1=C(c2ccccc2)OC(N)=C(C#N)C1c1cccnc1` (configuration not stated): the inhibition is 9.75% (inactive).
Under `CCC(C)(C)n1nnnc1C(c1cc2cc(C)cc(C)c2[nH]c1=O)N1CCN(C(=O)c2ccco2)CC1` (configuration not stated) stands 8.8% (inactive); under `COc1ccccc1C1/C(=C(\O)c2ccc3c(c2)OCCO3)C(=O)C(=O)N1CCCn1ccnc1` (configuration not stated), 5.32% (inactive); under `O=c1oc2ccccc2c(O)c1Cc1cc(Cl)c2cccnc2c1O`, 10.9% (inactive).
With `CCOC(=O)N1CCN(Cc2ccccc2Cl)CC1`, the inhibition is -4.15% (inactive).
Under `O=c1c(CN2CCN(c3ccccn3)CC2)coc2ccccc12` stands -1.82% (inactive); under `COCc1cc(CN2CCN(C)CC2)c(O)c2ncccc12`, 4.48% (inactive); under `CCOC(=O)N1CCN(Cc2ccc(O)c3ncccc23)CC1`, 1.82% (inactive).
Under `CN1CCN(Cc2cc(Cl)c3cccnc3c2OC(=O)c2cccs2)CC1` stands -8.42% (inactive).
Under `COc1ccc2nc(N(CCN(C)C)C(=O)c3ccc(C(=O)c4ccccc4)cc3)sc2c1` stands -16% (inactive); under `Cc1ccccc1CSCC(Nc1ccc(C(=O)O)cc1[N+](=O)[O-])C(=O)O` (configuration not stated), -0.8% (inactive); under `CCc1nnc(NS(=O)(=O)c2ccc(N3C(=O)C4CC=C(Cl)CC4C3=O)cc2)s1` (configuration not stated), 5.39% (inactive).
As for `c1ccc(CNc2nc3ccccc3[nH]2)cc1`, the inhibition was -2.74% (inactive).
Consider `COc1ccc2nc(NCc3ccccc3)[nH]c2c1`, for which the inhibition is 18.6% (inactive).
Under `Cc1cc([N+](=O)[O-])nn1CC(=O)N1CCOCC1` stands 12.6% (inactive).
The value for `Clc1ccc(C[n+]2c(-c3ccccc3)cc(-c3ccccc3)cc2-c2ccccc2)cc1` was 16.5% (inactive); that for `Cc1ccc(-c2cc(-c3ccccc3)cc(-c3ccccc3)[n+]2-c2ccccc2)cc1` was 20.6% (inactive); that for `Fc1ccc(C[n+]2c(-c3ccccc3)cc(-c3ccccc3)cc2-c2ccccc2)cc1` was 11.1% (inactive).
`c1ccc(-c2cc(-c3ccccc3)[n+](-c3ccccc3)c(-c3ccccc3)c2)cc1`: the inhibition was 19.1% (inactive).
Under `CCC1CCCCN1C(=O)c1cc(COc2ccc(-n3cncn3)cc2)on1` (configuration not stated) stands -7.8% (inactive); under `CN(c1ccccc1C(=O)Nc1ccc(S(=O)(=O)N2CCCC2)cc1)S(C)(=O)=O`, 9.12% (inactive).
Regarding `Cc1ccsc1/C=C(\C#N)C(=O)NCc1cccnc1`, the inhibition was -18.9% (inactive).
Under `CCOc1ccccc1NC(=O)c1oc2ccccc2c1NC(=O)C1CCCO1` (configuration not stated) stands 0.28% (inactive); under `CCOC(=O)C1(Cc2cccc(F)c2)CCN(CC(O)CO)CC1` (configuration not stated), 1.5% (inactive); under `CCOC(=O)C1CCN(Cc2cc(C(C)(C)C)c(O)c(C(C)(C)C)c2)CC1`, -7.6% (inactive).
Take `COc1ccc(OC)c(/C=N/NC(=O)c2[nH]ncc2Br)c1`: the inhibition is -1.03% (inactive).
Under `COc1ccc(/C=N/NC(=O)c2[nH]ncc2Br)c(OC)c1` stands 4.69% (inactive).
Under `CC(=O)c1ccc(NC(=S)NCc2ccc(Cl)cc2Cl)cc1` stands -6.96% (inactive); under `CCn1c(=S)sc2c(=O)n(CC(=O)Nc3ccc(Cl)cc3)c(C)nc21`, 1.24% (inactive); under `O=C(CN1CC[n+]2c(-c3ccccc3)csc21)c1ccc(Br)cc1`, 7.36% (inactive).
The value for `O=C(CN1CC[n+]2c(-c3cccs3)csc21)c1ccc(Br)cc1` was -5.14% (inactive); that for `C/C(=N/Oc1nc(C)cc(C)n1)c1ccccc1` was -15.4% (inactive).
On to `Cc1c(C)[n+](=O)c(-c2ccc(Br)cc2)c(C)n1[O-]`, for which the inhibition is 4.2% (inactive).
Under `C[n+]1c(/C=C/c2ccc(O)cc2)ccc2ccccc21` stands 10.8% (inactive); under `Cc1cc(/C=C2\SC(=O)NC2=O)c(C)n1-c1ccc(N(C)C)cc1`, -4.88% (inactive); under `Cc1cc(/C=N/O)c(C)n1-c1ccccc1`, -9.52% (inactive).
Under `CC[n+]1c(/C=C/c2ccc(N(C)C)cc2)ccc2ccccc21` stands 1.34% (inactive); under `CC1(C)CC(=O)C(C(=O)Cc2ccccc2[N+](=O)[O-])C(=O)C1`, 2.13% (inactive); under `COc1ccc(Nc2nc(C)c3ccccc3n2)cc1`, 1.01% (inactive).
For `COc1ccc(Nc2nc(N)c3ccccc3n2)c(OC)c1`, the inhibition is 4.67% (inactive).
The value for `COc1cc2nc(Nc3ccc(C)c(Cl)c3)nc(N)c2cc1OC` was 5.86% (inactive); that for `COc1cc2nc(Nc3ccc(C)c(C)c3)nc(N)c2cc1OC` was -4.96% (inactive).
Under `CCOc1ccc(Nc2ncnc(N)n2)cc1` stands 20.7% (inactive); under `COc1ccc(Cl)cc1Nc1nc(N)c2ccccc2n1`, 2.43% (inactive); under `Nc1nc(Nc2ccc(Cl)cc2)n[nH]1`, 1.12% (inactive).
`CCOc1ccc(Nc2nc(N)c([N+](=O)[O-])c(NCc3ccccc3)n2)cc1`: the inhibition was -9.51% (inactive).
In the case of `CCOC(=O)CSc1nnc2n1C(C)(C)Cc1ccccc1-2`, the inhibition is 11.2% (inactive).
The value for `Cc1cc2n(n1)C(c1ccco1)Nc1ccccc1-2` (configuration not stated) was -1.68% (inactive); that for `COc1cc2ncnc(NCc3ccc(C)o3)c2cc1OC` was 1.27% (inactive); that for `CCOC(=O)N/N=C/c1ccccc1OCc1ccc(Cl)cc1` was 2.12% (inactive).
Under `O=c1[nH]c(C2CCCN(S(=O)(=O)c3ccccc3F)C2)nc2c1nnn2Cc1ccccc1Cl` (configuration not stated) stands 0.52% (inactive); under `CCN(CC)CC(=O)Nn1c(C)nc2c(ncn2-c2ccccc2)c1=O`, 2.92% (inactive); under `CCCN(CCC)CC(=O)NCC1(c2ccccc2)CCOCC1`, 5.98% (inactive).
Under `CCOc1ccccc1NC(=O)c1cc(-c2cc(OC)c(OC)c(OC)c2)nc2ccccc12` stands 6.2% (inactive); under `CC(=O)Nc1ccc(NC(=O)[C@H](C)NC(=O)c2ccco2)cc1`, 2.64% (inactive); under `CCOC(=O)c1oc2ccccc2c1COC(=O)CNC(=O)c1ccccc1OC`, -8.98% (inactive).
